Consider seven compounds from PubChem BioAssay (NCI).

About 83,000 compounds went through this panel and 20% of them were active in at least one assay; those are over-represented in the sample as a whole.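 Note: values are percent growth. 100 is the growth of untreated cells, values between 100 and 0 indicate rising inhibition; between -100 and 0 indicates cell death.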 A number with no mark means an inactive call. Calls of active or inactive are those of the source. Rule for the calls: active = growth percent below 10; inactive = the rest.

Some test systems named below: HCT-15 colon; HT29 colon; SNB-75 CNS; SNB-19 CNS; U251 CNS; PC-3 prostate; SK-MEL-5 melanoma; UACC-62 melanoma; LOX IMVI melanoma; SK-MEL-28 melanoma; SK-MEL-2 melanoma; EKVX NSCLC; SN12C renal; UO-31 renal; TK-10 renal; ACHN renal; CAKI-1 renal; A498 renal; CCRF-CEM leukemia; MOLT-4 leukemia.
Test in all cases: NCI-60 one-dose screen, 48 h (100 = growth as untreated, 0 = no growth, -100 = all killed)
What all share (details): 10 µM unless noted

As to `CCNC(=O)Oc1ccc(/C(=C(/C)Cc2ccc(OC)cc2)c2ccc(OCCN(CC)CC)cc2)cc1`, the growth with HCT-15 colon is 2.84% (active); with HT29 colon, -42.2% (active); in the assay on SNB-75 CNS, 80.8%; with SNB-19 CNS it was 74.5%; in the assay with U251 CNS, 33.9%; with PC-3 prostate, 56.5%. Besides, the growth in the assay with SK-MEL-5 melanoma is -97.1% (active); in the assay with UACC-62 melanoma, -16.4% (active); with LOX IMVI melanoma, -75.2% (active); in the assay with SK-MEL-28 melanoma, -60% (active); in the assay with SK-MEL-2 melanoma, 86.5%; in the assay with EKVX NSCLC it was 69.6%. In addition, the growth in the assay with SN12C renal was 68.6%; in the assay on UO-31 renal, 43.1%; with TK-10 renal, 65.9%; with ACHN renal it was 81.5%; with CAKI-1 renal, 61.4%; in the assay on A498 renal, 80%. The growth was 35.6% in the assay on CCRF-CEM leukemia and 14.7% in the assay with MOLT-4 leukemia.

As to `CCOC(=O)c1nnn(Cc2cc(=O)oc3c2ccc2ccccc23)c1C`, the growth is 104% with HCT-15 colon; 96.7% in the assay with HT29 colon; 91.6% with SNB-75 CNS; 98.2% in the assay with SNB-19 CNS; 104% in the assay on U251 CNS; 89.2% in the assay with PC-3 prostate. The growth in the assay with SK-MEL-5 melanoma is 101%; with UACC-62 melanoma it was 98.7%; with LOX IMVI melanoma it was 101%; in the assay on SK-MEL-28 melanoma, 109%; in the assay with SK-MEL-2 melanoma, 110%; in the assay with EKVX NSCLC it was 105%. The growth with SN12C renal was 96.7%; in the assay with UO-31 renal, 77.3%; in the assay with TK-10 renal it was 101%; in the assay with ACHN renal, 97.9%; in the assay on CAKI-1 renal, 98%; with A498 renal, 108%. Further, the growth in the assay with CCRF-CEM leukemia was 88.2%; in the assay with MOLT-4 leukemia, 108%.

Consider `COc1ccccc1/C=C1\COc2ccc(O)cc2C1=O`, for which the growth in the assay with HCT-15 colon is 48.7%; in the assay with HT29 colon, 51.6%; in the assay on SNB-75 CNS, 96%; in the assay on SNB-19 CNS, 90.6%; in the assay with U251 CNS it was 62.3%; in the assay on PC-3 prostate, 75.8%. In addition, the growth in the assay with SK-MEL-5 melanoma is 66.5%; in the assay on UACC-62 melanoma it was 69.1%; in the assay with LOX IMVI melanoma it was 34.6%; in the assay with SK-MEL-28 melanoma it was 101%; in the assay with SK-MEL-2 melanoma, 93.5%; in the assay on EKVX NSCLC it was 102%. In addition, the growth was 72% in the assay with SN12C renal; 74.6% in the assay with UO-31 renal; 93.3% in the assay on TK-10 renal; 57.8% with ACHN renal; 68.1% in the assay with CAKI-1 renal; 109% with A498 renal. In addition, the figures for the growth with CCRF-CEM leukemia and in the assay with MOLT-4 leukemia were 6.4% (active) and 21%, respectively.

Regarding `COc1cc(/C=C2\C(=O)N(CCCCn3c4ccccc4c(=O)c4ccccc43)c3ccccc32)cc(OC)c1O`, the growth is 36.3% in the assay with HCT-15 colon; 41.6% in the assay with HT29 colon; 51.7% in the assay on SNB-75 CNS; 62.7% in the assay on SNB-19 CNS; 67.5% in the assay on U251 CNS; 39.9% in the assay with PC-3 prostate. The growth with SK-MEL-5 melanoma is 55.3%; in the assay on UACC-62 melanoma, 37.5%; with LOX IMVI melanoma it was 52.8%; with SK-MEL-28 melanoma it was 68.5%; with SK-MEL-2 melanoma it was 26.5%; in the assay with EKVX NSCLC it was 74%. Further, the growth with SN12C renal was 71.1%; in the assay on UO-31 renal, 49.5%; in the assay on TK-10 renal it was 120%; in the assay with ACHN renal, 63.3%; in the assay on CAKI-1 renal, 52%; in the assay with A498 renal it was 75.5%. The growth in the assay with CCRF-CEM leukemia was 15.9%; in the assay on MOLT-4 leukemia it was 29%.

As for `N=C(N)c1ccc(-c2ccc(-c3ccc(Cl)c(Cl)c3)s2)cc1`, the growth with HCT-15 colon is -62.5% (active); in the assay with HT29 colon, 6.02% (active); with SNB-75 CNS it was 103%; in the assay on SNB-19 CNS, -23.8% (active); in the assay with U251 CNS, -65.9% (active); in the assay with PC-3 prostate, -24.1% (active). The growth is 94.8% with SK-MEL-5 melanoma; 88.6% with UACC-62 melanoma; -71.3% (active) in the assay with LOX IMVI melanoma; 107% with SK-MEL-28 melanoma; 107% with SK-MEL-2 melanoma; 72.4% with EKVX NSCLC. Moreover, the growth was 14.3% in the assay on SN12C renal; 54% in the assay on UO-31 renal; 109% in the assay on TK-10 renal; -62.7% (active) in the assay on ACHN renal; -69% (active) in the assay on CAKI-1 renal; 86.7% in the assay with A498 renal. The values for the growth in the assay with CCRF-CEM leukemia and in the assay with MOLT-4 leukemia were 1.96% (active) and -14.9% (active), respectively.

Regarding `CCOC(=O)C1=C(C)N=C2SC=C(c3ccc(F)cc3)N2[C@H]1c1cn(-c2ccccc2)nc1-c1ccc(Cl)cc1`, the growth in the assay on HCT-15 colon is 92.9%; with HT29 colon, 101%; in the assay on SNB-75 CNS, 78.2%; in the assay on SNB-19 CNS it was 92.1%; in the assay with U251 CNS it was 88%; in the assay on PC-3 prostate it was 80.7%. Besides, the growth in the assay with SK-MEL-5 melanoma is 96.4%; in the assay on UACC-62 melanoma it was 81.6%; in the assay on LOX IMVI melanoma it was 95.7%; in the assay with SK-MEL-28 melanoma, 106%; in the assay on SK-MEL-2 melanoma, 97.4%; in the assay with EKVX NSCLC, 88.4%. The growth in the assay with SN12C renal is 98.6%; with UO-31 renal it was 85.1%; with TK-10 renal it was 93.6%; in the assay with ACHN renal, 101%; in the assay with CAKI-1 renal, 84.1%; with A498 renal, 89.7%. The growth is 95.5% with CCRF-CEM leukemia and 78.3% in the assay with MOLT-4 leukemia.

As for `C=C[C@]1(C)C=C2CC[C@@H]3C(C)(C)C(=O)CC[C@@]3(C)[C@@H]2CC1`, the growth is 106% in the assay on HCT-15 colon; 102% in the assay with HT29 colon; 90.5% with SNB-75 CNS; 108% in the assay with SNB-19 CNS; 98.5% in the assay on U251 CNS; 98.8% in the assay on PC-3 prostate. The growth was 109% in the assay on SK-MEL-5 melanoma; 97.9% in the assay on UACC-62 melanoma; 99.5% with LOX IMVI melanoma; 113% in the assay with SK-MEL-28 melanoma; 106% with SK-MEL-2 melanoma; 101% in the assay with EKVX NSCLC. Moreover, the growth was 99% with SN12C renal; 17.9% with UO-31 renal; 98.7% with TK-10 renal; 106% in the assay with ACHN renal; 84% in the assay with CAKI-1 renal; 90.6% in the assay with A498 renal. The growth was 101% in the assay on CCRF-CEM leukemia and 109% in the assay with MOLT-4 leukemia.
